Some targets named below: hnRNP-P2 (Homo sapiens, UniProt P35637); hnRNP-I(1-2) (Homo sapiens, UniProt P26599); CELF5(1-2) (Homo sapiens, UniProt Q8N6W0); EIF4H (Homo sapiens, UniProt Q15056); PABPC1L2A (Homo sapiens, UniProt Q5JQF8); IGF2BP3 (Homo sapiens, UniProt O00425).
Assay in all cases: protein domain microarray probed with biotinylated miRNA; Domain array: 20 mM Tris-HCl pH 7.4, 200 mM KCl, 0.2 mM EDTA, 0.05% NP40, 2 ug/ul heparin, overnight 4 C. ORF array: PBS pH 7.0 with RNase inhibitor, 100 ng RNA; high values mean tight binding
Common to all, as to conditions: ssRNA

For another test, the target named is T1, hnRNP-H2 (Homo sapiens, UniProt P55795).
T1 sequence: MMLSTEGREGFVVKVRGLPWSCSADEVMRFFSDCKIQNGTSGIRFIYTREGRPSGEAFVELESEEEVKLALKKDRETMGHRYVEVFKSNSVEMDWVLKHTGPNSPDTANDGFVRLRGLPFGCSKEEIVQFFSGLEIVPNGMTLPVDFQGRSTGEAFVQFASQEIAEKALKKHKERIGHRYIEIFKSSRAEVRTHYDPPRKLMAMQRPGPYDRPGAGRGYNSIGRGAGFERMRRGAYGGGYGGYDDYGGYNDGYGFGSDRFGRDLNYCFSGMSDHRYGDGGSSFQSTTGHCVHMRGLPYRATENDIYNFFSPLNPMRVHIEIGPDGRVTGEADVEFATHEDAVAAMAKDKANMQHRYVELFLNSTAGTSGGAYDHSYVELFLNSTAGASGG

The next test deals with T2, MTHFSD (Homo sapiens, UniProt Q2M296).
T2 sequence: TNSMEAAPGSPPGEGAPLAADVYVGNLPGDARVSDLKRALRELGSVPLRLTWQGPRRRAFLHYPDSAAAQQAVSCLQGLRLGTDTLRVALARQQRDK

The next test addresses T3, NCBP2L (Homo sapiens, UniProt A6PVI3).
T3 sequence: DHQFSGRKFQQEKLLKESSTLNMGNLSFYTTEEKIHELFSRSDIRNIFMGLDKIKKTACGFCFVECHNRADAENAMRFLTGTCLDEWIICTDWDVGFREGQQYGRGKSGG

In the next test the target is T4, LARP7(1) (Homo sapiens, UniProt Q4G0J3).
T4 sequence: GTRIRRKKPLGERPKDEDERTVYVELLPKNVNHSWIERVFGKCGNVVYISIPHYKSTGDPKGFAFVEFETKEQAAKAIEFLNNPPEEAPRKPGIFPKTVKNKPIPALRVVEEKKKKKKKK

Sequence of hnRNP-P2 (P35637 265-390): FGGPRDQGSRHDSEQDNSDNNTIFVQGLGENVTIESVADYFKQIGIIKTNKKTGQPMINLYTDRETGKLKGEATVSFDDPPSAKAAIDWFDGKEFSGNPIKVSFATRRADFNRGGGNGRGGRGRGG
Sequence of CELF5(1-2) (Q8N6W0 20-233): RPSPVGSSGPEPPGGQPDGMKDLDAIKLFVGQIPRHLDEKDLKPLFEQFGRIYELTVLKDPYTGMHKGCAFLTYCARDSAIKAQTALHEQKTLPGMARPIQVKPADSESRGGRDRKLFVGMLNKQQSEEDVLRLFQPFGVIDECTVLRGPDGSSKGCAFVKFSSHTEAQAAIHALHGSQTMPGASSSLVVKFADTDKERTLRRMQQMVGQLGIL
Sequence of IGF2BP3 (O00425 1-176): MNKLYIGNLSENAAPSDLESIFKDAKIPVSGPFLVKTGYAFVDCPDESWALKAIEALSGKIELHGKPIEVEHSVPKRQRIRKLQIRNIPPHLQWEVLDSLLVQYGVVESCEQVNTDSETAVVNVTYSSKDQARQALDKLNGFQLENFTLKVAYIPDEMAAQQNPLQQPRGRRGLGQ
Sequence of PABPC1L2A (Q5JQF8 whole entry, the tested form may be a part): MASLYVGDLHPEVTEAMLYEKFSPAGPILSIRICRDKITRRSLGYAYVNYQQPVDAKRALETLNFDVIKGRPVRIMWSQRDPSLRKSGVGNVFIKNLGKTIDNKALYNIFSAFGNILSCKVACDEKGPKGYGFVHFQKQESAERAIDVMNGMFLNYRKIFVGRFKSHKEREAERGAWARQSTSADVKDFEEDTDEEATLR
Sequence of hnRNP-I(1-2) (P26599 40-280): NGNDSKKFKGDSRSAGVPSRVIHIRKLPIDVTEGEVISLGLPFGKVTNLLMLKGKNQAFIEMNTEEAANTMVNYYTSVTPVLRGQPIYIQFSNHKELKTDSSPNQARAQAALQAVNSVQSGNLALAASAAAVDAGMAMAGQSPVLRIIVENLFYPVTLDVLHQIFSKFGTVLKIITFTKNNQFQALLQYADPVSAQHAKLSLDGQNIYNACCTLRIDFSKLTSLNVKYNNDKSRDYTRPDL

Take UGAGGUAGUAGGUUGUAUAGUU: the binding signal with hnRNP-P2 was 58.1 ± 13.9 fluorescence intensity; in the test with hnRNP-H2 it was 258 ± 16.1 fluorescence intensity; with MTHFSD, 133 ± 32.4 fluorescence intensity; with NCBP2L, 40.6 ± 4.36 fluorescence intensity; in the test with hnRNP-I(1-2), 293 ± 83.2 fluorescence intensity; with LARP7(1), 35.35 ± 0.0495 fluorescence intensity. The binding signal was found to be 24.4 ± 2.19 fluorescence intensity with CELF5(1-2), 31.8 ± 3.73 fluorescence intensity with EIF4H and 46.3 ± 9.23 fluorescence intensity with PABPC1L2A.
For the sequence UGAGGUAGUAGGUUGUGUGGUU, the binding signal with hnRNP-P2 was 576 ± 71.1 fluorescence intensity; with hnRNP-H2, 727 ± 35.9 fluorescence intensity; with MTHFSD it was 439 ± 58.4 fluorescence intensity; with IGF2BP3, 36.9 ± 7.82 fluorescence intensity; with NCBP2L, 239 ± 6.08 fluorescence intensity; in the test with hnRNP-I(1-2) it was 994 ± 33.7 fluorescence intensity. Also, the binding signal in the test with LARP7(1) was determined as 234 ± 9.55 fluorescence intensity; with CELF5(1-2), 107 ± 9.34 fluorescence intensity; with EIF4H, 208 ± 18.3 fluorescence intensity; in the test with PABPC1L2A, 312 ± 42.4 fluorescence intensity.
As for UGAGGUAGUAGGUUGUAUGGUU, the binding signal is 441 ± 19.8 fluorescence intensity in the test with hnRNP-P2; 663 ± 15.2 fluorescence intensity with hnRNP-H2; 488 ± 22.1 fluorescence intensity with MTHFSD; 22.9 ± 3.19 fluorescence intensity in the test with IGF2BP3; 180 ± 10.2 fluorescence intensity with NCBP2L; 911 ± 32.3 fluorescence intensity with hnRNP-I(1-2). In addition, the binding signal with LARP7(1) is 153.2 ± 0.424 fluorescence intensity; with CELF5(1-2), 48 ± 2.14 fluorescence intensity; with EIF4H, 93.9 ± 8.49 fluorescence intensity; with PABPC1L2A, 240 ± 13.7 fluorescence intensity.
Regarding AGAGGUAGUAGGUUGCAUAGUU, the binding signal in the test with hnRNP-P2 amounted to 131 ± 2.9 fluorescence intensity; in the test with hnRNP-H2, 907 ± 16.1 fluorescence intensity; with MTHFSD it was 716 ± 48.4 fluorescence intensity; with IGF2BP3, 46.2 ± 3.19 fluorescence intensity; in the test with NCBP2L, 202 ± 9.81 fluorescence intensity; in the test with hnRNP-I(1-2), 1010 ± 92.8 fluorescence intensity. Moreover, the binding signal with LARP7(1) came to 137 ± 1.39 fluorescence intensity; with CELF5(1-2), 56.1 ± 4.7 fluorescence intensity; in the test with EIF4H, 115 ± 9.98 fluorescence intensity; in the test with PABPC1L2A, 179 ± 20.3 fluorescence intensity.
With CAGUGCAAUGAUGAAAGGGCAU, the binding signal in the test with hnRNP-P2 worked out at 40.3 ± 3.56 fluorescence intensity; with hnRNP-H2, 944.5 ± 8.38 fluorescence intensity; with MTHFSD, 349.3 ± 0.905 fluorescence intensity; with IGF2BP3, 20.1 ± 2.45 fluorescence intensity; with NCBP2L it was 162 ± 7.95 fluorescence intensity; with hnRNP-I(1-2), 185 ± 5.4 fluorescence intensity. Moreover, the binding signal with LARP7(1) is 104 ± 10.5 fluorescence intensity; with CELF5(1-2), 52.7 ± 5.17 fluorescence intensity; with EIF4H, 71.2 ± 5.92 fluorescence intensity; in the test with PABPC1L2A, 88.7 ± 6.19 fluorescence intensity.
UAGCUUAUCAGACUGAUGUUGA: the binding signal is 20 ± 0.509 fluorescence intensity in the test with hnRNP-H2, 42.6 ± 13.9 fluorescence intensity with MTHFSD, 43.9 ± 1.85 fluorescence intensity with NCBP2L and 72.7 ± 35.4 fluorescence intensity with hnRNP-I(1-2).

For the origin of these results see paper PMC11574364.
